A selection: hits, their analogues and other compounds. The true share with any hit is near 14%.
Pf growth 48h = Primary qHTS for delayed death inhibitors of the malarial parasite plastid, 48 hour incubation. actives 5.9% (n = 310,000). P. falciparum luciferase growth in erythrocytes, 48 h. Potency, µM (doses to about 28.7 µM), for the others: at the top dose activity change, negative = inhibition, most hits filed as inhibitors; also: potency is read from the fitted curve at half-maximal effect
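Luminescence readout; reporter = integrated firefly luciferase in P. falciparum. RBC culture at 2% hematocrit, 0.1% parasitemia final, 37 C/5% CO2; decreased signal taken as growth inhibition.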
Pf growth 96h = Primary qHTS for delayed death inhibitors of the malarial parasite plastid, 96 hour incubation | actives 6.9% (n = 320,000) | AID 504834, 2011 | P. falciparum luciferase reporter growth, 96 h | Potency, µM (titrated, usually from 28.7 µM), for inactives: top-dose activity change, negative = inhibition, usual class: inhibitors; also: potency is read from the fitted curve at half-maximal effect
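Compounds incubated with erythrocytes infected by luciferase-expressing P. falciparum (2% hematocrit, 0.05% parasitemia final) for 96 hours, 37 C in 5% CO2. Growth inhibition scored as decreased luciferase luminescence.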
MARV entry inh = qHTS for inhibitors of binding or entry into cells for Marburg Virus; Marburg virus pseudotyped entry inhibition, cell reporter; Potency, µM (top dose mostly 37.8 µM), without a hit: at the highest dose activity change, negative = inhibition, usual class: inhibitors; actives 1.8% (n = 300,000); AID 540276, 2011; calls by dose curve; tested in HEK293 cells; also: potency is read from the fitted curve at half-maximal effect
LASV entry inh = qHTS for Inhibitors of binding or entry into cells for Lassa Virus; Lassa virus pseudotype entry inhibition, cell reporter; Potency, µM (top dose mostly 37.9 µM), inactives show at the highest dose activity change, negative = inhibition, most hits filed as inhibitors; actives 1.2% (n = 300,000); calls by dose curve; tested in HEK293 cells; also: potency is read from the fitted curve at half-maximal effect; nearly all actives have a fitted effect of over 50% in size
HCMV inh = qHTS Assay for inhibitors of the human cytomegalovirus (HCMV); AID 1259415, 2018; activity change, negative = inhibition, % at 57.5 µM; actives 4.5% (n = 410,000); HFF cells, HCMV-luciferase reporter, 72 h; stronger effect = lower value; in the data active = activity change below about -60%; inconclusive = no clear call, values can overlap the other calls; inactive = above about -39%
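Human foreskin fibroblasts infected with luciferase-reporter HCMV at MOI 1 PFU/cell, compounds at two doses. Luciferase measured 72 h post infection; normalized to buffer-only basal and Salinomycin (10uM) controls.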
HCV inhibitor = qHTS Assay for Inhibitors of Hepatitis C Virus (HCV). Huh7.5.1 HCVcc-Cre infection, luciferase reporter, 44 h. Potency, µM (top dose mostly 41.8 µM), for the others: at the top dose activity change, negative = inhibition, most hits filed as inhibitors. actives 3.4% (n = 340,000); also: potency is read from the fitted curve at half-maximal effect
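Cells seeded at 1,000/well and cultured 4 h, then compounds added followed by HCVcc-Cre virus (~0.5 moi). After 44 h further culture, luciferase substrate was added, plates held 15 min at room temperature, and luminescence read for 15 sec.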
* = called active by the depositor; i = inactive; ? = inconclusive; · = no result given; + = active, no number; ! = a repeat was not active; [ ] = remark or other dose. Unless noted, calls follow the shape of the dose curve; as a rule, active = well fitted inhibition curve with a large enough effect; inconclusive = small, poorly fitted or top-dose-only effect, or another doubt; inactive = no such curve, though single readings can be large or run the other way. % is scaled to controls: 0 for no effect and ±100 for the full control effect.

SMILES | Pf growth 48h | Pf growth 96h | MARV entry inh | LASV entry inh | HCMV inh | HCV inhibitor
C[C@H]1CN([C@@H](C)CO)S(=O)(=O)c2ccc(Br)cc2O[C@H]1CN(C)C(=O)Cc1ccccn1 | · | · | · | · | -6 | ·
Cc1cc(C(=O)N/N=C/C(Cl)=C/c2ccccc2)c(C)o1 | 9.3µM* | 10µM* | -29%[46.1 µM] | 13%[46.1 µM] | 24 | -27%
C#CCOCCOCCOCCNc1nc(N2CCN(C(=O)C([C@@H](C)CC)n3cc(C(N)CO)nn3)CC2)nc(N2CCN(C(=O)[C@H](CCC(=O)O)n3cc(C(N)Cc4ccc(O)cc4)nn3)CC2)n1 (stereo partly drawn) | 41% | 36% | · | · | · | ·
CN1C(=O)[C@H]2[C@@H](c3ccc(C(F)(F)F)cc3)N[C@]3(CCCN(Cc4ccco4)C3=O)[C@H]2C1=O | · | · | · | · | 11 | ·
CN(C)c1cccc(C(=O)N/N=C/c2ccccc2F)c1 | i | 391% | ? | 10µM* | 111 | 19%
Cc1ccc(C(=O)Nc2cccc(C(F)(F)F)c2)cc1Nc1ccccn1 | ? | -1% | · | · | -22 | -5%
O=C(Nc1ccc(Br)cc1)c1cccc(N2C(=O)C3C4CCC(C4)C3C2=O)c1 (stereo not drawn) | -7% | -7% | ? | ? | -81* | 25µM*
O=C(CSc1ncc(S(=O)(=O)c2ccc(Br)cc2)c(=O)[nH]1)NCc1ccc(Cl)cc1 | · | · | 1%[46.1 µM] | 7%[46.1 µM] | -8 | ·
O=C1NC[C@H](CCCCN2C[C@H](Cc3ccc(O)cc3)N(CCc3ccccc3)C(=O)C2=O)N(CCc2ccc(O)cc2)C1=O | · | · | · | · | -22 | ·
O=C1CCCc2nc(N3CCN(C(=O)c4ccco4)CC3)ncc21 | 126% | 9.3µM* | ? | 14%[46.1 µM] | 79 | 10%
Cc1ccc(C(C)NC(=O)COC(=O)C2=COCCO2)cc1C (stereo not drawn) | -1% | 15% | · | · | 77 | 15%
CCCCCCc1cc2cc(S(=O)(=O)c3ccc(F)cc3)c(=O)oc2cc1O | 13% | 18% | 1% | -2% | 28 | 11%
S=C1NCCN1c1ccc(Cl)cc1 | · | · | · | · | -19 | ·
COCCCN1C(=O)C(CC(=O)NCCCN(C)C)CC(C(=O)N(C(C)C)C(C)C)=C1C (stereo not drawn) | · | · | · | · | -10 | ·
COc1ccc(-n2nc(C(=O)NCCc3cccc(C)c3)c3c4ccccc4n(C)c3c2=O)cc1Cl | · | · | -1%[46.1 µM] | 23%[46.1 µM] | 6 | ·
O=c1cc(N2CCCCC2)c(-c2ccccc2)nn1Cc1ccc(Cl)cc1Cl | 2.1µM* | ? | ? | ? | -24 | -19%
C=CCn1c(SCC(=O)Nc2ccc(-c3nc4ccc(C)cc4s3)cc2)nnc1-c1ccccc1 | 207% | 176% | ? | ? | 49 | 10µM*
CCCCN(CCCC)CC(O)CN(c1cc([N+](=O)[O-])ccc1OC)S(=O)(=O)c1ccccc1 (stereo not drawn) | 13µM* | ? | ? | ? | -20 | ?
COC(=O)C1=C(CN2CCCc3ccccc32)NC(=O)NC1c1ccc(F)cc1 (stereo not drawn) | 94% | -10% | ? | ? | -81* | ?
O=c1n2c(c(O)n1C1CCCCC1)C(c1ccccc1)=Nc1ccccc1C2 | · | · | · | · | 94 | ·
CC(C)Cn1c(N)c(C(=O)COC(=O)Cc2cccc(C(F)(F)F)c2)c(=O)n(C)c1=O | 9.3µM* | ? | 3% | -3% | -14 | 1%[8.37 µM]
COc1ccc([C@H]2CC(=O)C=C(c3ccc(F)cc3OCc3ccccc3)C2)cc1OC | 9.3µM* | ? | · | · | -18 | ?
Cc1ccc2nc(-c3ccc(Cl)c(NC(=O)c4cccc([N+](=O)[O-])c4C)c3)oc2c1 | · | · | 3%[46.1 µM] | -8%[46.1 µM] | 43 | ·
CN(C(=O)CSc1nnc(-c2ccc(F)cc2)c2ccccc12)C1CCS(=O)(=O)C1 (stereo not drawn) | -20% | -26% | 5µM* | 0% | ? | -19%
Cc1csc(C)[n+]1CC(=O)c1ccccc1 | ? | 6.6µM* | 5% | 4% | 52 | 4%
SMILES | Pf growth 48h | Pf growth 96h | MARV entry inh | LASV entry inh | HCMV inh | HCV inhibitor
CCOc1ccccc1/C=C/c1onc(C)c1S(=O)(=O)N1CCC(C(=O)N(CC)CC)CC1 | 10µM* | 12% | · | ? | +! | ?
CCOc1cc(N2CCOCC2)c(OCC)cc1NC(=O)c1cc(C)cc(C)c1 | 13µM* | ? | -12%[46.1 µM] | ? | -25 | 3.5µM*
CCCS(=O)(=O)c1nc(S(=O)(=O)c2ccc(C)cc2)c(NCc2ccco2)s1 | 12µM* | ? | ? | ? | -33 | ?
Cc1cc2nc(/N=C(\N)NC(=O)N3c4ccccc4Sc4ccccc43)nc(C)c2cc1C | 8.3µM* | ? | ? | -3%[46.1 µM] | -31 | ?
O=C(NC(=S)Nc1ccccc1N1CCCCC1)c1ccco1 | 0% | 2% | 0% | -10% | -71* | ?
COc1ccc(-n2c(O)c(C(C)=NCCc3c[nH]c4ccccc34)c(=O)[nH]c2=O)cc1 | 12µM* | ? | · | · | 35 | -6%
Cc1nn(-c2ccccn2)c2c1C(c1ccccc1Cl)C1=C(N2)c2ccccc2C1=O (stereo not drawn) | ? | 12µM* | -2% | 13% | -15 | ?
CC(C)NC(=O)CN1C(=O)CCn2nc(-c3cn(C)c4ccccc34)cc21 | · | · | · | 2%[46.1 µM] | 5 | ·
Cc1ccc(CC(=O)Nc2nccs2)cc1 | 38% | 2% | · | · | -67* | 4%
COc1ccc(C2CC(c3cccs3)=NN2C(=O)c2ccc(Br)o2)cc1 (stereo not drawn) | 1.7µM* | ? | ? | 8% | ? | 10µM*
CCc1cc(Br)ccc1NC(=S)NCCc1ccccc1 | ? | ? | · | · | 24 | -24%
Cc1ccc(S(=O)(=O)NC2CCCCCCC2)cc1 | 46% | 8.3µM* | 12%[46.1 µM] | ? | 5 | 7%
Cc1cccc(CN2CCN([C@H]3CS(=O)(=O)N[C@@H]3COCc3ccccc3)CC2)c1 | · | · | · | · | -32 | ·
O=[N+]([O-])c1cccc(OCC(O)CN2CCN(S(=O)(=O)c3cc(Cl)ccc3Cl)CC2)c1 (stereo not drawn) | ? | 10µM* | ? | 13%[46.1 µM] | 0 | -29%
CCC(=O)O[C@]1(C(=O)CCl)[C@@H](C)C[C@H]2[C@@H]3CCC4=CC(=O)C=C[C@]4(C)[C@@]3(F)[C@@H](O)C[C@@]21C | 4.7µM* | 4.1µM* | ? | ? | 142 | -4%[8.37 µM]
COc1ccc(C)cc1NC(=O)c1nnn(Cc2cccc(C(F)(F)F)c2)c1N | -2% | 13µM* | -23%[46.1 µM] | -26% | ? | ?
COCC#Cc1ccc2c(c1)O[C@@H](CN(C)C(=O)Nc1ccc(OC)cc1)[C@H](C)CN([C@H](C)CO)S2(=O)=O | · | · | · | · | 6 | ·
CC(C)(C)c1ccc(-n2ncc3c2CCCC3NC(=O)CCN2CCCO2)cc1 (stereo not drawn) | -25% | 16% | · | · | ? | 13µM*
Cc1ccc(Cl)cc1NC(=O)CCCn1c(=O)c2cccn2c2ccccc21 | · | · | · | ? | 9 | ·
CCOc1ccc(N(C(=O)CC(C)C)S(=O)(=O)c2ccc3c(c2)oc(=O)n3C)cc1 | · | · | ? | ? | 2 | ·
CN1CCN(CCOc2ccc(-c3ccccc3)cc2)CC1 | ? | ? | · | · | 14 | ?
COc1ccc2c(-c3ccccc3)cc(SC(C)C(N)=O)nc2c1 (stereo not drawn) | 10µM* | ? | ? | -18% | ? | 11µM*

Compound activity (PubChem)
